Assay results taken from PubChem BioAssay.
The source made the active and inactive calls.

Experiments:
[1] = system: Plasmodium falciparum Sir2 (PF13_0152, Sir2A); assay: pfSir2 binders on small-molecule microarrays, primary screen, biochemical, small-molecule microarray, 635 nm fluorescence (AID 1098); settings: small-molecule microarray binding, fluorescence 635 nm; higher = more signal;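 further: score merges spot fluorescence intensity with its signal-to-noise ratio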
[2] = small-molecule microarray binders of probe aDKK1, primary screen, biochemical, biotinylated probe, 635/667 nm fluorescence (AID 1099); settings: higher = more signal;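 further: score merges 667nm spot fluorescence with signal to noise across triplicate slides; reference of the scale not given here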
[3] = small-molecule microarray binders of probe aCHRDL2, primary screen, biochemical, biotinylated probe, 635/667 nm fluorescence (AID 1100); settings: higher = more signal
[4] = splicing luciferase reporter signal modulators, primary screen, spliceosome inhibition project, cell-based, HEK293, splice +/- reporter (AID 1101); settings: luminescence, 24 h, higher = more signal, called active from +8 up or from −8 down;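 further: HEK293 cells carrying a splicing-competent luciferase reporter gene; test concentration not given here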
[5] = biological target: Fibroblast growth factor 10 (Homo sapiens) (UniProt O15520); assay: FGF10 binders on small-molecule microarrays, primary screen, biochemical, small-molecule microarray, 635 nm fluorescence (AID 1102); settings: FGF10 binding, fluorescence 635 nm, higher = more signal
Sequence of Fibroblast growth factor 10 (Homo sapiens) (O15520 whole entry, looked up): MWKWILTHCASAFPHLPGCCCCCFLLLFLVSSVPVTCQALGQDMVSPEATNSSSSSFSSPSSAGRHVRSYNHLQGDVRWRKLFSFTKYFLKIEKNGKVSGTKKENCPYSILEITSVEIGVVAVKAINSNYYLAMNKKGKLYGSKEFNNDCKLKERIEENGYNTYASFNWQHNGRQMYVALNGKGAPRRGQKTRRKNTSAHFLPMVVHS

[6] = system: glycogen synthase kinase-3 (GSK3A per assay name; protocol says GSK3B); assay: GSK3 binders on small-molecule microarrays, primary screen, biochemical, small-molecule microarray, 635 nm fluorescence, GSK3A (AID 1103); settings: small-molecule microarray binding, fluorescence 635 nm; higher = more signal; further: the record names both GSK3A and GSK3B
[7] = biological target: Epidermal growth factor receptor (Homo sapiens) (UniProt P00533); assay: EGFR binders on small-molecule microarrays, primary screen, biochemical, small-molecule microarray, 635 nm fluorescence (AID 1104); settings: EGFR binding, higher = more signal;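 further: score merges 667 nm emission intensity with spot signal to noise over triplicate slides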
Sequence of Epidermal growth factor receptor (Homo sapiens) (P00533 whole entry, looked up): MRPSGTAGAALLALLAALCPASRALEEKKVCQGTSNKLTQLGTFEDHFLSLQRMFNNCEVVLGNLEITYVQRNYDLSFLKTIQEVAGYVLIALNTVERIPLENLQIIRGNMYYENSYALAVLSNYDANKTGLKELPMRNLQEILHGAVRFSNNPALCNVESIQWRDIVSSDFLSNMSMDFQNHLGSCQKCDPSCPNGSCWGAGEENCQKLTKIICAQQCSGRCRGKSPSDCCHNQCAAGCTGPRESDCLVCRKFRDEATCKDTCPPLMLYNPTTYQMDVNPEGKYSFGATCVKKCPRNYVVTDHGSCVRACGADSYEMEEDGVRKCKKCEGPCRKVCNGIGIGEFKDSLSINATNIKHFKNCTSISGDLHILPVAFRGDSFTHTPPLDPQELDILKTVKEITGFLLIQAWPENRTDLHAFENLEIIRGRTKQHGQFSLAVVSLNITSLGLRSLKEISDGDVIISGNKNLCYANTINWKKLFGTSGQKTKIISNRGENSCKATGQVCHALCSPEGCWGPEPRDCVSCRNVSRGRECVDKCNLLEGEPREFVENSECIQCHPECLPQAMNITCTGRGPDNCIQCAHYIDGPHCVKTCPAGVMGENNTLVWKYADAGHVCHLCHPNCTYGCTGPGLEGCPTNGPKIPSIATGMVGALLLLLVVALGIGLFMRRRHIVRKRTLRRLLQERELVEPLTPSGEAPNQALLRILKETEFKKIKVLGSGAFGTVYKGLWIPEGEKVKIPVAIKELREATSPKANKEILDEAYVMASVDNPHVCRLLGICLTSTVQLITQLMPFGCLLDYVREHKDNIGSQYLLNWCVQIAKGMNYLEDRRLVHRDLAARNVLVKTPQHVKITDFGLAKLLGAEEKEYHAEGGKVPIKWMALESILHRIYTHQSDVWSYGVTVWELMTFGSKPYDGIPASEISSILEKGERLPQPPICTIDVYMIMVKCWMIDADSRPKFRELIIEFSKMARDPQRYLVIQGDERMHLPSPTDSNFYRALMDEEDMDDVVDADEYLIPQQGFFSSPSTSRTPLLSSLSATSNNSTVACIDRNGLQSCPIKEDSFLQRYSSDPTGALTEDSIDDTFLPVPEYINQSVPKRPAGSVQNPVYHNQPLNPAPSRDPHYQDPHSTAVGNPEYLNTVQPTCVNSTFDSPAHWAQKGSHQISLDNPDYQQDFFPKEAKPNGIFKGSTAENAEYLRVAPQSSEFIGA

[8] = biological target: Follistatin-related protein 3 (Homo sapiens) (UniProt O95633); assay: FSTL3 binders on small-molecule microarrays, primary screen, biochemical, small-molecule microarray, 635 nm fluorescence (AID 1105); settings: FSTL3 binding, higher = more signal;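 further: score merges emission near 667 nm and signal to noise per printed spot across three slides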
Sequence of Follistatin-related protein 3 (Homo sapiens) (O95633 whole entry, looked up): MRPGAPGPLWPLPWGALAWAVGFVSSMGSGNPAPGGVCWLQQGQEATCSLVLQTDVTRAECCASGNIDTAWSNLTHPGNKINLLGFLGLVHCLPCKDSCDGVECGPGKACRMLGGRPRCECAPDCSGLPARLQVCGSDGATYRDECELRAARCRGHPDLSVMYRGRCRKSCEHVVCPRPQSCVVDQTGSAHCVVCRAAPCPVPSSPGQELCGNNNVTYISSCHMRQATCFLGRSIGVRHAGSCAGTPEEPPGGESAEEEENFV

[9] = biological target: Dickkopf-related protein 1 (Homo sapiens) (UniProt O94907); assay: DKK1 binders on small-molecule microarrays, primary screen, biochemical, small-molecule microarray, 635 nm fluorescence scan (AID 1106); settings: DKK1 binding, higher = more signal;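 further: score merges emission near 667 nm with signal to noise over three replicate slides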
Sequence of Dickkopf-related protein 1 (Homo sapiens) (O94907 whole entry, looked up): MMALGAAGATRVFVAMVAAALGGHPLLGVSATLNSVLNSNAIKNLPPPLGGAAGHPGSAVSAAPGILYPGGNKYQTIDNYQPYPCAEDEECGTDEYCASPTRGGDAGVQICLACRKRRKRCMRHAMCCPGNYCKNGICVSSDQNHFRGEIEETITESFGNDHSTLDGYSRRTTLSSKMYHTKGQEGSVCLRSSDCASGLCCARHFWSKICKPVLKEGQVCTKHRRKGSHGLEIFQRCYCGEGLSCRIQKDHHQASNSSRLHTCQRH

[10] = system: Inhibin beta A chain (activin A); assay: INHBA (activin A) binders on microarrays, primary screen, biochemical, small-molecule microarray, 635 nm fluorescence scan (AID 1107); settings: small-molecule microarray binding, higher = more signal;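 further: mouse activin A protein probed at 4.33 µg/mL on printed slides; score merges bound-protein fluorescence near 667 nm with spot signal-to-noise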

`C=CCNC(=O)[C@@H]1[C@H]2C(=O)O[C@H](c3ccccc3)[C@H](c3ccccc3)N2[C@H](c2ccc(OCCO)cc2)[C@@]12C(=O)N(C(=O)OCCOC)c1ccccc12` showed a composite z-score [1] of 1.2, a composite z-score [2] of -0.144 and a composite z-score [3] of 0.496. The z-score [4] was 0.263 (inactive), the composite z-score [5] was 1.28 and the composite z-score [6] was 1.08. For the same compound, the composite z-score [7] was 0.459, the composite z-score [8] was 1.03 and the composite z-score [9] was 0.0392. It also gave a composite z-score [10] of 0.745.
`O=C1NC(=O)C2C1C=CC(C(O)C1CCCCC1)N2Nc1ccccn1` (stereo not given) showed a composite z-score [1] of 0.488, a composite z-score [2] of 0.174 and a composite z-score [3] of 0.279. The z-score [4] was 1.31 (inactive), the composite z-score [5] was 0.355 and the composite z-score [6] was -0.133. For the same compound, the composite z-score [7] was 0.391, the composite z-score [8] was 0.402 and the composite z-score [9] was 0.254. It also gave a composite z-score [10] of 1.26.
`O=C1O[C@H](c2ccccc2)[C@H](c2ccccc2)N2[C@H]1[C@@H](C(=O)O)[C@]1(C(=O)Nc3ccc(C#CC4(O)CCCCCC4)cc31)[C@H]2c1ccccc1OCCO` showed a composite z-score [1] of 1.5, a composite z-score [2] of 0.0035 and a composite z-score [3] of -0.351. For the same compound, the z-score [4] was -0.767 (inactive), the composite z-score [5] was 1.02 and the composite z-score [6] was 1.29. The composite z-score [7] was 0.24, the composite z-score [8] was 0.69 and the composite z-score [9] was 0.195. It also gave a composite z-score [10] of 0.745.
For `O=C1NC(=O)C2C1C=CC(C(O)c1ccc(F)cc1)N2Nc1ccc(Cl)cc1Cl` (stereo not given), the composite z-score [1] was -0.315, the composite z-score [2] was 0.96 and the composite z-score [3] was 1.12. For the same compound, the z-score [4] was 1.65 (inactive), the composite z-score [5] was 0.327 and the composite z-score [6] was -0.923. It also gave a composite z-score [7] of -0.416, a composite z-score [8] of -0.194 and a composite z-score [9] of -0.459. For the same compound, the composite z-score [10] was 0.924.
`CCc1cccc(NC(=O)O[C@H]2[C@H](OC(=O)Nc3ccccc3-c3ccccc3)[C@H](OC(=O)Nc3ccccc3-c3ccccc3)[C@@H](OC)O[C@@H]2CO)c1` showed a composite z-score [1] of 0.477, a composite z-score [2] of 0.632 and a composite z-score [3] of 0.444. For the same compound, the z-score [4] was 1.93 (inactive), the composite z-score [5] was 1.45 and the composite z-score [6] was 1.34. It also gave a composite z-score [7] of 0.851, a composite z-score [8] of 1.31 and a composite z-score [9] of 0.635. For the same compound, the composite z-score [10] was 0.838.
Work on `O=C1N(Cc2ccccc2)Cc2ccccc2C[C@@]12COC(c1ccc(OCCCO)cc1)=N2` yielded a composite z-score [1] of 0.631, a composite z-score [2] of 1.02 and a composite z-score [3] of 1.27. The z-score [4] was 6.28 (inactive), the composite z-score [5] was 0.334 and the composite z-score [6] was 1.27. It also gave a composite z-score [7] of -0.622, a composite z-score [8] of 0.288 and a composite z-score [9] of 0.306. The composite z-score [10] was 1.4.
With `C=C(C(=O)CC[C@H](OC(=O)c1ccccc1-c1ccccc1C(=O)O)c1ccc(OCCO)cc1)C(C)C` the composite z-score [1] was 1.26, the composite z-score [2] was 0.157 and the composite z-score [3] was 0.0371. For the same compound, the z-score [4] was -0.47 (inactive), the composite z-score [5] was 1.04 and the composite z-score [6] was 0.114. For the same compound, the composite z-score [7] was -0.242, the composite z-score [8] was 0.0428 and the composite z-score [9] was 0.339. For the same compound, the composite z-score [10] was 0.548.
For `[N-]=[N+]=NCc1ccccc1C[C@@]1(C(N)=O)N=C(c2ccc(OCCCO)cc2)O[C@@H]1c1ccccc1N=[N+]=[N-]`, the composite z-score [1] was 1.51, the composite z-score [2] was 0.747 and the composite z-score [3] was 1.13. The z-score [4] was -0.397 (inactive), the composite z-score [5] was 0.839 and the composite z-score [6] was 1.19. It also gave a composite z-score [7] of -0.547, a composite z-score [8] of -0.239 and a composite z-score [9] of -0.38. The composite z-score [10] was -0.217.
For `CN1C2C=C(c3ccc(CO)cc3)C(C3C(=O)N(C(N)=O)C(=O)C32)C1C1CC1` (stereo not given), the composite z-score [1] was 0.261, the composite z-score [2] was -0.202 and the composite z-score [3] was 0.0427. The z-score [4] was 0.0567 (inactive), the composite z-score [5] was -0.241 and the composite z-score [6] was -0.32. It also gave a composite z-score [7] of -0.127, a composite z-score [8] of -0.722 and a composite z-score [9] of -0.188. The composite z-score [10] was -0.586.
In the case of `COC(=O)[C@@]1(Cc2ccccc2)[C@H]2c3cc(C(=O)N(C)C)n(Cc4nc5ccccc5[nH]4)c3C[C@H]2CN1C(=O)c1ccccc1`, the composite z-score [1] is reported as 0.88, the composite z-score [2] is reported as 0.52 and the composite z-score [3] is reported as 1.21. The z-score [4] was -2.1 (inactive), the composite z-score [5] was 0.742 and the composite z-score [6] was 0.64. The composite z-score [7] was 0.226, the composite z-score [8] was 0.841 and the composite z-score [9] was -0.416. It also gave a composite z-score [10] of 0.893.
`CC1C2C(CCCO)=CC(C3C(=O)N(C(N)=O)C(=O)C23)N1Cc1cccc(OC(F)(F)F)c1` (stereo not given) gave a composite z-score [1] of 0.174, a composite z-score [2] of -0.0132 and a composite z-score [3] of -0.311. The z-score [4] was -0.586 (inactive), the composite z-score [5] was 0.646 and the composite z-score [6] was 0.719. For the same compound, the composite z-score [7] was 0.177, the composite z-score [8] was 0.101 and the composite z-score [9] was -0.26. For the same compound, the composite z-score [10] was -0.055.
With `CCCNC(=O)[C@@]1(Sc2ccc(C)cc2)CC(=O)N(Cc2cc(C(F)(F)F)cc(C(F)(F)F)c2)[C@@H]1c1ccc(CO)cc1` the composite z-score [1] was -0.441, the composite z-score [2] was -0.09 and the composite z-score [3] was 0.738. For the same compound, the z-score [4] was -1.58 (inactive), the composite z-score [5] was 0.0468 and the composite z-score [6] was -0.365. The composite z-score [7] was -0.738, the composite z-score [8] was -0.888 and the composite z-score [9] was -1.2. The composite z-score [10] was 0.108.
`C=CC[C@]1(C(N)=O)N=C(c2ccc(OCCCO)cc2)O[C@H]1c1ccccc1N=[N+]=[N-]` showed a composite z-score [1] of 1.56, a composite z-score [2] of 1.28 and a composite z-score [3] of 1.26. For the same compound, the z-score [4] was -0.401 (inactive), the composite z-score [5] was 1.06 and the composite z-score [6] was 0.755. It also gave a composite z-score [7] of 0.259, a composite z-score [8] of 1.03 and a composite z-score [9] of 0.0701. The composite z-score [10] was 1.48.
`O=C1OCC=C[C@H]2OC34C=CCN(Cn5nnc6ccccc65)C(=O)[C@H]3N(CCO)C(=O)[C@@H]4[C@@H]12` (stereo not given in full) showed a composite z-score [1] of 0.101, a composite z-score [2] of -0.0279 and a composite z-score [3] of 0.329. The z-score [4] was 1.15 (inactive), the composite z-score [5] was -1.33 and the composite z-score [6] was -1.02. The composite z-score [7] was -1.09, the composite z-score [8] was -1.35 and the composite z-score [9] was -1.71. The composite z-score [10] was -0.0812.
Compound `COC(=O)c1c2oc(c1C(=O)OC)C(=O)N[C@H](Cc1ccccc1)Cn1cc(nn1)C1(CCCCC1)NC(=O)N[C@H](CO)CC2` has a composite z-score [1] of 0.569, a composite z-score [2] of -0.177 and a composite z-score [3] of -0.279. The z-score [4] was -0.168 (inactive), the composite z-score [5] was 0.495 and the composite z-score [6] was -0.528. It also gave a composite z-score [7] of -0.857, a composite z-score [8] of -0.409 and a composite z-score [9] of -0.2. It also gave a composite z-score [10] of 0.116.
`CN1C(=O)C2C=CC(C(O)c3cccs3)N(N(c3ccccc3)c3ccccc3)C2C1=O` (stereo not given) showed a composite z-score [1] of 0.82, a composite z-score [2] of 0.0508 and a composite z-score [3] of 0.66. The z-score [4] was 2.04 (inactive), the composite z-score [5] was 0.347 and the composite z-score [6] was 0.347. It also gave a composite z-score [7] of -0.665, a composite z-score [8] of 0.602 and a composite z-score [9] of -0.351. The composite z-score [10] was 1.27.
